Measurements taken from PubChem BioAssay (NCI).
This is part of a sample that, as a whole, favours compounds with a hit. Of some 83,000 tested, about 20% had one in any assay.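 Percent growth is the endpoint: 0 to 100 indicates growth inhibition (40 means 60% inhibition), 0 means no net growth, and negative values indicate cell death.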 A number with no mark means an inactive call. Activity calls are given as the source filed them. Rule for the calls: active = growth percent below 10; inactive = the rest.

Key:
Test in all cases: NCI-60 one-dose screen, 48 h (100 = growth as untreated, 0 = no growth, -100 = all killed)
Details in all cases: 10 µM unless noted
[1] = tested on: NCI-H23 lung
[2] = tested on: NCI-H226 lung
[3] = tested on: NCI-H322M lung
[4] = tested on: HOP-62 NSCLC
[5] = tested on: NCI-H460 lung
[6] = tested on: HOP-92 NSCLC
[7] = tested on: NCI-H522 lung
[8] = tested on: A549/ATCC NSCLC
[9] = tested on: 786-0 renal
[10] = tested on: COLO 205 colon
[11] = tested on: DU-145 prostate
[12] = tested on: K-562 leukemia
[13] = tested on: MALME-3M melanoma
[14] = tested on: MDA-MB-231 breast
[15] = tested on: RXF 393 renal
[16] = tested on: SF-268 CNS
[17] = tested on: SF-295 CNS
[18] = tested on: SF-539 CNS
[19] = tested on: UACC-257 melanoma
[20] = tested on: M14 melanoma

Compound	growth [1]	growth [2]	growth [3]	growth [4]	growth [5]	growth [6]	growth [7]	growth [8]	growth [9]	growth [10]	growth [11]	growth [12]	growth [13]	growth [14]	growth [15]	growth [16]	growth [17]	growth [18]	growth [19]	growth [20]
CC[C@]12C=CCN3CC[C@@]4(c5ccc(OC)cc5N(C)[C@H]4[C@@](O)(C(=O)OC)[C@@H]1OC(=O)CCCC[P+](c1ccc(F)cc1)(c1ccc(F)cc1)c1ccc(F)cc1)[C@@H]32	23.6%	38%	52.9%	50.9%	20.3%	-12.2% (active)	-11.6% (active)	37.5%	87.1%	-43.4% (active)	36.4%	17.1%	-55.9% (active)	2.85% (active)	-9.93% (active)	28.1%	78.5%	16%	-50.7% (active)	19.7%
O=C(Cc1c(-c2ccccc2[N+](=O)[O-])n(-c2ncnc3c2c(-c2ccccc2)c(-c2ccccc2)n3Cc2ccccc2)[nH]c1=O)c1ccc(Cl)c(Cl)c1	9.58% (active)	24.7%	42.7%	49.3%	15.9%	-3.98% (active)	-10.1% (active)	25.6%	36.2%	43.1%	32.2%	12%	-12.6% (active)	33.5%	31.7%	30.9%	3.25% (active)	38.2%	11.5%	14.6%
O=C(CSc1nc2sc3c(c2c(=O)n1-c1ccc(Cl)cc1)CCCC3)NNC(=O)c1ccc(F)cc1	73.7%	62.7%	73.8%	23.7%	88.6%	69.2%	77.3%	94.2%	96.8%	125%	109%	72.3%	80.5%	28.8%	89.7%	95.9%	90.4%	-28.4% (active)	106%	80.6%
N#CC1=C(c2cccs2)Nc2c(c(-c3ccccc3)nn2-c2ccccc2)C12C(=O)Nc1ccc(Cl)cc12 (stereo not given)	23.8%	51.6%	47.1%	28.8%	6.17% (active)	-8.79% (active)	3.38% (active)	24.4%	22.3%	-29.2% (active)	50.5%	11.1%	76.3%	21.5%	-11.4% (active)	23.2%	12.9%	20.5%	63.5%	16.5%
Cc1cc(=O)oc2cc(OCC(O)CNN3C(=O)c4cccc5c(N6CCN(C)CC6)ccc(c45)C3=O)ccc12 (stereo not given)	98.4%	102%	101%	99.8%	99.4%	68.3%	98.2%	99.8%	97.8%	87.7%	96.6%	80.4%	14.5%	89.3%	82.3%	91.4%	108%	81.2%	72.9%	89.7%
COc1c(F)ccc(C(=O)Nc2ccc3nc(NC(=O)C4CCCN(S(=O)(=O)c5ccc(C(C)(C)C)cc5)C4)sc3c2)c1F (stereo not given)	66.6%	64.1%	80.3%	88.9%	57.3%	6.58% (active)	66.7%	64.1%	56%	80.9%	79.5%	26.5%	77.3%	47%	14.9%	68.5%	78.3%	74%	69.3%	87.6%
CC1=C(C(=O)OCc2ccccc2)C(c2cccc3ccccc23)n2c(nc3ccccc32)N1 (stereo not given)	46.4%	19.4%	36.6%	38.3%	9.99% (active)	64.6%	-42.2% (active)	33.9%	30.3%	13.9%	28.9%	11.7%	16.8%	37.9%	0.534% (active)	44.9%	10.5%	11.8%	40.7%	23.9%
COc1ccc2[nH]c(=O)c(CSc3ccccc3Nc3nccc(-c4ccc(C(F)(F)F)cc4)n3)cc2c1	30.7%	18.7%	67.4%	53.6%	17.4%	26.7%	0.553% (active)	18.5%	-4.97% (active)	27.8%	27.3%	19.5%	47.4%	31.6%	-41.2% (active)	19.5%	5.31% (active)	0.901% (active)	50.3%	52.3%
